According to PubChem BioAssay (NCATS):
Results filed as inconclusive are left out. The source made the active and inactive calls. The call rests on the fitted dose curve; in most records, active means well fitted cell-killing curve with a large enough effect; inconclusive means small, poorly fitted or top-dose-only effect; inactive means no such curve, though single readings can be large or run the other way.

Test: qHTS of pediatric cancer cell lines to identify multiple opportunities for drug repurposing: Primary screen for SJ-GBM2 cells (AID 1347091)
Conditions: SJ-GBM2 viability, CellTiter-Glo luminescence, 48 h; series mostly up to 46 µM
Source text: Drug repurposing or repositioning has been offered as a strategy for drug development in oncology programs. This approach has special potential for childhood cancers and other rare or orphan diseases, where the expected return on new drug development has been a disincentive to pharmaceuticals.
In this project we exploit the poly-pharmacology of drugs to discover new indications via phenotypic screening of a panel of 19 well-characterized cell lines derived from solid tumors seen in children and adolescents. The goal is to identify approved drugs with previously unrecognized anticancer properties that has the potential to reveal new mechanisms and biological processes involved in carcinogenesis or drug resistance. We employed a titration-based paradigm (quantitative high-throughput screening or qHTS), where all compounds were tested at multiple concentrations for their effect on cell viability. Concentration-response curves (CRCs) were derived directly from the primary screen, and both potency and efficacy values were used to identify compounds with robust bioactivity profiles. We screened the NIH Chemical Genomics Center (NCGC) Pharmaceutical Collection (NPC) and Mechanism Interrogation Plate (MIPE) small molecule collections of approved and investigational compounds against these cell lines; and measured metabolically active cells after 48 hours of compound treatment as a proxy for cell viability.
Assay Submitter: Nathalia J. Martinez, National Center for Advancing Translational Sciences, National Institutes of Health, Rockville, MD, USA; email: natalia.martinez@nih.gov
[1] Shen, M et al. Quantitative high-throughput phenotypic screening of pediatric cancer cell lines identifies multiple opportunities for drug repurposing. Oncotarget 2017 Dec 19;9(4):4758-4772. PMID 29435139.
The cells were obtained from University of North Carolina (UNC), Pediatric Preclinical Testing Program (PPT), and Coriell Institute (CI).
qHTS cell viability assay:
Cells were assayed in growth media at a density of 500-1,000 cells/well. Five microliters of cells were dispensed into 1,536-well, white, solid-bottom, TC-treated plates (Greiner Bio One) using a multidrop dispenser and incubated at 37 degrees C, 5% CO2, under a humidified atmosphere for 5 hours. Twenty-three nanoliters of compounds and controls (neutral control DMSO or positive control bortezomib at final concentration of 2.3 µM) were subsequently transferred by Kalypsys pintool. For primary screens, the MIPE collection was tested at 11-point dilutions (final concentrations range from 0.78 nM to 46 µM) and the NPC collection at 8-point dilutions (final concentrations range from 0.59 nM to 46 µM). Compounds tested in follow-up screens were assayed at 11-point dilutions. Cells were incubated for 48 hours, followed by addition of 3 uL of CellTiter-Glo (Promega). After a 15 min incubation at room temperature, samples were analyzed for luminescence intensity using a ViewLux High-throughput CCD imager equipped with clear filters.

Row | Structure (SMILES) | outcome | activity change, negative = cytotoxic
1 | COc1ccc(O)cc1 | inactive | –
2 | NC(=O)CC[C@@H](N)C(=O)O | inactive | –
3 | CCCC(O)C(CC)CO (stereo not given) | inactive | –
4 | CCCCCCCCCCOc1cc2c(=O)c(C(=O)OCC)c[nH]c2cc1OCC | – | 5.74% [at 4.84 µM] (inactive)
5 | Cc1onc(-c2ccccc2)c1-c1ccc(S(N)(=O)=O)cc1 | inactive | –
6 | O=C(O)c1cc(=O)c2ccccc2o1 | inactive | –
7 | C1CCN2C[C@@H]3C[C@@H](CN4CCCC[C@@H]34)[C@H]2C1 | inactive | –
8 | C=CCN1C[C@H](C(=O)N(CCCN(C)C)C(=O)NCC)C[C@@H]2c3cccc4[nH]cc(c34)C[C@H]21 | inactive | –
9 | NS(=O)(=O)c1ccc(C(=O)O)cc1 | inactive | –
10 | CCCNC(C)(C)COC(=O)c1ccccc1 | inactive | –
11 | Cc1ccsc1/C=C/C1=NCCCN1C | inactive | –
12 | Cc1cc(OI)c(C(C)C)cc1-c1cc(C(C)C)c(OI)cc1C | inactive | –
13 | O=C(NCCCN1CCOCC1)c1ccc(Cl)cc1 | inactive | –
14 | CCN(CC)CC1CCCCN1CC(=O)N1c2ccccc2C(=O)Nc2cccnc21 (stereo not given) | inactive | –
15 | COc1ccc(C(=O)N2CCN(CC(=O)N3CCOCC3)CC2)cc1 | inactive | –
16 | C[N+](C)(C)CC(O)CC(=O)[O-] (stereo not given) | inactive | –
17 | Nc1c2c(nc3c1CCC3)CCCC2 | inactive | –
18 | CC1(C)[C@@H](OC(=O)CCC(=O)O)CC[C@]2(C)[C@H]3C(=O)C=C4[C@@H]5C[C@@](C)(C(=O)O)CC[C@]5(C)CC[C@@]4(C)[C@]3(C)CC[C@@H]12 | inactive | –
19 | O=C(CN1CCNCC1)NC1CCCCC1 | inactive | –
20 | NNc1nnc(NN)c2ccccc12 | inactive | –

Row | Structure (SMILES) | outcome | activity change, negative = cytotoxic
21 | Cc1c(I)c(=O)n(-c2ccccc2)n1C | inactive | –
22 | C[C@H]1COc2c(C3(N)CC3)c(F)cc3c(=O)c(C(=O)O)cn1c23 | inactive | –
23 | CC(=O)NCc1c(I)c(NC(C)=O)c(I)c(C(=O)O)c1I | inactive | –
24 | COc1ccc2cc(CCC(C)=O)ccc2c1 | inactive | –
25 | Cc1ccc(S(=O)(=O)NC(=O)NC2CCCCCCC2)cc1 | inactive | –
26 | CCS(=O)(=O)CCn1c([N+](=O)[O-])cnc1C | inactive | –
27 | CC(C)C[C@@H](N)C(=O)O | inactive | –
28 | CN1C(C)(C)CCCC1(C)C | inactive | –
29 | CCN[C@H]1CN(CCCOC)S(=O)(=O)c2sc(S(N)(=O)=O)cc21 | inactive | –
30 | COc1cc(C(=O)NCCCCCC(=O)O)cc(OC)c1OC | inactive | –
31 | Cc1ccsc1C(=CCCN1CCC[C@@H](C(=O)O)C1)c1sccc1C | inactive | –
32 | CN[C@@H]1[C@@H](O)[C@@H](O[C@@H]2[C@H](O)[C@H](O[C@H]3OC(CN)=CC[C@H]3N)[C@@H](N)C[C@H]2N)OCC1(C)O (stereo not given in full) | inactive | –
33 | NC(N)=NS(=O)(=O)c1ccc(N)cc1 | inactive | –
34 | NS(=O)(=O)c1cc(C2(O)NC(=O)c3ccccc32)ccc1Cl (stereo not given) | inactive | –
35 | CC(C)NC[C@@H](O)COc1ccc(CC(N)=O)cc1 | inactive | –
36 | CCN(CC)CCOC(=O)C(c1ccccc1)c1ccccc1 | inactive | –
37 | CC(C)=CCC/C(C)=C/CO | inactive | –
38 | CC1(C)S[C@@H]2[C@H](N=CN3CCCCCC3)C(=O)N2[C@H]1C(=O)O | inactive | –
39 | C[N+]1(C)CCCC(OC(=O)C(O)(c2ccccc2)c2ccccc2)C1 (stereo not given) | inactive | –
40 | Cc1c(NC(C)C)c(=O)n(-c2ccccc2)n1C | inactive | –
